# Measurements as given in the supplement of paper PMC8975748.
# Counter-ions that a name gives are not always drawn. ± gives the standard deviation of the averaged measurements.
# Assays:
# [1] = test system: Saccharomyces cerevisiae BY4741 SeMeCo community; assay: mean cell size (pixel area) (pixels); higher = larger cells; details: 10 µM; 24 h; SM minimal medium
# In short: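 Harmony analysis of automated confocal images of paraformaldehyde-fixed yeast gave the mean cell pixel area per well. The yeast was a Saccharomyces cerevisiae BY4741 community carrying four plasmids, each with a fluorescent marker and each complementing one auxotrophy, incubated for 24 h in SM medium containing drug at a final 10 µM in 384-well plates. Results are averaged over 3 replicates. Same SeMeCo high-content imaging drug screen: Selleck FDA-approved drugs at 10 µM, 24 h in SM medium, 384-well plates, 3 replicates.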
# [2] = test system: Saccharomyces cerevisiae BY4741 SeMeCo community; assay: z-score of prototroph abundance vs DMSO median; higher = larger share of this subpopulation than in DMSO controls; details: 10 µM; 24 h; SM minimal medium; subpopulation (auxotrophy): Prototroph
# In short: (§1)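 Cells of a Saccharomyces cerevisiae BY4741 community, carrying four plasmids that each restored one auxotrophy and encoded a distinct fluorescent protein, were pre-grown overnight to OD600 1.0 and diluted to 0.3. A 70 µl volume was added to 384-well plates acoustically predosed with library drugs (10 µM final) and grown 24 h in minimal SM medium. After paraformaldehyde fixation, automated confocal microscopy was used, with single-auxotroph fluorescent strains for thresholds and autofluorescence correction. The abundance of each subpopulation was scored as a z-score against the vehicle-well median.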
# [3] = test system: Saccharomyces cerevisiae BY4741 SeMeCo community; assay: z-score of subpopulation abundance vs DMSO median, subpopulation auxotrophic for L; higher = larger share of this subpopulation than in DMSO controls; details: 10 µM; 24 h; SM minimal medium; subpopulation (auxotrophy): L
# In short: as §1
# [4] = test system: Saccharomyces cerevisiae BY4741 SeMeCo community; assay: z-score of subpopulation abundance vs DMSO median, subpopulation auxotrophic for U; higher = larger share of this subpopulation than in DMSO controls; details: 10 µM; 24 h; SM minimal medium; subpopulation (auxotrophy): U
# In short: as §1
# [5] = test system: Saccharomyces cerevisiae BY4741 SeMeCo community; assay: z-score of subpopulation abundance vs DMSO median, subpopulation auxotrophic for H; higher = larger share of this subpopulation than in DMSO controls; details: 10 µM; 24 h; SM minimal medium; subpopulation (auxotrophy): H
# In short: as §1
# [6] = test system: Saccharomyces cerevisiae BY4741 SeMeCo community; assay: z-score of subpopulation abundance vs DMSO median, subpopulation auxotrophic for LU; higher = larger share of this subpopulation than in DMSO controls; details: 10 µM; 24 h; SM minimal medium; subpopulation (auxotrophy): LU
# In short: as §1
# [7] = test system: Saccharomyces cerevisiae BY4741 SeMeCo community; assay: z-score of subpopulation abundance vs DMSO median, subpopulation auxotrophic for LM; higher = larger share of this subpopulation than in DMSO controls; details: 10 µM; 24 h; SM minimal medium; subpopulation (auxotrophy): LM
# In short: as §1
# [8] = test system: Saccharomyces cerevisiae BY4741 SeMeCo community; assay: z-score of subpopulation abundance vs DMSO median, subpopulation auxotrophic for HM; higher = larger share of this subpopulation than in DMSO controls; details: 10 µM; 24 h; SM minimal medium; subpopulation (auxotrophy): HM
# In short: as §1
# [9] = test system: Saccharomyces cerevisiae BY4741 SeMeCo community; assay: z-score of subpopulation abundance vs DMSO median, subpopulation auxotrophic for HL; higher = larger share of this subpopulation than in DMSO controls; details: 10 µM; 24 h; SM minimal medium; subpopulation (auxotrophy): HL
# In short: as §1
# [10] = test system: Saccharomyces cerevisiae BY4741 SeMeCo community; assay: z-score of subpopulation abundance vs DMSO median, subpopulation auxotrophic for HLU; higher = larger share of this subpopulation than in DMSO controls; details: 10 µM; 24 h; SM minimal medium; subpopulation (auxotrophy): HLU
# In short: as §1
# [11] = test system: Saccharomyces cerevisiae BY4741 SeMeCo community; assay: z-score of subpopulation abundance vs DMSO median, subpopulation auxotrophic for HLM; higher = larger share of this subpopulation than in DMSO controls; details: 10 µM; 24 h; SM minimal medium; subpopulation (auxotrophy): HLM
# In short: as §1
# [12] = test system: Saccharomyces cerevisiae BY4741 SeMeCo community; assay: z-score of subpopulation abundance vs DMSO median, subpopulation auxotrophic for HUM; higher = larger share of this subpopulation than in DMSO controls; details: 10 µM; 24 h; SM minimal medium; subpopulation (auxotrophy): HUM
# In short: as §1
# [13] = test system: Saccharomyces cerevisiae BY4741 SeMeCo community; assay: z-score of subpopulation abundance vs DMSO median, subpopulation auxotrophic for LUM; higher = larger share of this subpopulation than in DMSO controls; details: 10 µM; 24 h; SM minimal medium; subpopulation (auxotrophy): LUM
# In short: as §1
# [14] = test system: Saccharomyces cerevisiae BY4741 SeMeCo community; assay: z-score of subpopulation abundance vs DMSO median, subpopulation auxotrophic for HLUM; higher = larger share of this subpopulation than in DMSO controls; details: 10 µM; 24 h; SM minimal medium; subpopulation (auxotrophy): HLUM
# In short: as §1
# [15] = test system: Saccharomyces cerevisiae BY4741 SeMeCo community; assay: z-score of subpopulation abundance vs DMSO median, subpopulation auxotrophic for HU; higher = larger share of this subpopulation than in DMSO controls; details: 10 µM; 24 h; SM minimal medium; subpopulation (auxotrophy): HU
# In short: as §1
# [16] = test system: Saccharomyces cerevisiae BY4741 SeMeCo community; assay: z-score of subpopulation abundance vs DMSO median, subpopulation auxotrophic for UM; higher = larger share of this subpopulation than in DMSO controls; details: 10 µM; 24 h; SM minimal medium; subpopulation (auxotrophy): UM
# In short: as §1
Compound,mean cell size [1],z-score of prototroph abundance [2],z-score of subpopulation abundance [3],z-score of subpopulation abundance [4],z-score of subpopulation abundance [5],z-score of subpopulation abundance [6],z-score of subpopulation abundance [7],z-score of subpopulation abundance [8],z-score of subpopulation abundance [9],z-score of subpopulation abundance [10],z-score of subpopulation abundance [11],z-score of subpopulation abundance [12],z-score of subpopulation abundance [13],z-score of subpopulation abundance [14],z-score of subpopulation abundance [15],z-score of subpopulation abundance [16]
Nc1c(Br)cc(Br)cc1CN[C@H]1CC[C@H](O)CC1 [Ambroxol HCl],12.1 ± 0.17,1.21,-1.26,-0.79,-0.09,-0.9,-0.43,-1.17,-0.86,-0.39,-0.5,-0.94,-1.08,-0.43,,
CCCN[C@H]1CCc2nc(N)sc2C1 [Pramipexole],,-0.22,-0.15,0.72,,0.21,-0.62,0.07,,0.75,0.06,0.71,0.35,0.18,1.27,0.05
CCCCCC(=O)O[C@]1(C(C)=O)CC[C@H]2[C@@H]3CCC4=CC(=O)CC[C@]4(C)[C@H]3CC[C@@]21C [Hydroxyprogesterone caproate],12.47 ± 0.039,,1.21,-0.21,1.49,0.72,1.5,1.31,1.2,0.62,0.65,1.38,1.15,,1.19,0.42
CNCC[C@H](Oc1cccc2ccccc12)c1cccs1 [Duloxetine HCl],12.5 ± 0.21,0.65,-0.57,-0.11,-0.45,-0.43,-0.49,0,-1.07,-0.74,-0.84,-0.47,-0.53,,,0.1
Cc1cc(/C=C/c2ccc3cc(N(C)C)ccc3[n+]2C)c(C)n1-c1ccccc1 [pyrvinium],12.38 ± 0.085,0.55,-1.29,0.84,-3.04,0.05,,-0.29,,-0.46,-0.3,-0.73,-0.14,-0.49,-0.67,
CCCOc1ccc2[nH]c(NC(=O)OC)nc2c1 [Oxibendazole],12.26 ± 0.1,,0.1,0.5,0.1,1.03,,0.95,0.7,0.8,0.16,1.12,0.95,0.11,0.92,1.39
CO[C@@]1(NC(=O)Cc2cccs2)C(=O)N2C(C(=O)O)=C(COC(N)=O)CS[C@@H]21 [Cefoxitin sodium],,,-1.28,-0.18,-0.25,-0.8,-1.09,,-0.41,-1.19,-0.9,-1.19,-0.95,-0.41,-0.94,-0.63
C=C[C@]1(C)C[C@@H](OC(=O)CSC(C)(C)CNC(=O)[C@H](N)C(C)C)[C@]2(C)[C@H](C)CC[C@]3(CCC(=O)[C@H]32)[C@@H](C)[C@@H]1O [Valnemulin HCl],12.3 ± 0.19,-0.65,0.38,0.15,0.85,0.87,0.54,0.32,,1.01,0.18,0.58,0.67,,1.22,0.26
CC1=CC[C@@](O)(C(C)C)CC1 [Terpinen-4-ol],12.39 ± 0.073,-0.41,0.37,0.8,-0.04,0.74,,-0.39,,0.05,0.54,-0.35,0.2,,0.31,0.26
O=C(O)Cc1ccccc1Nc1c(Cl)cccc1Cl [Diclofenac acid],,1.03,0.08,-0.61,-1.45,-0.18,0,0.14,,0.15,0,-1.34,,-0.07,-1.1,-0.58
O=C(O)Cc1ccccc1Nc1c(Cl)cccc1Cl [Diclofenac Diethylamine],12.66 ± 0.1,2.27,0.07,-1.34,-1.31,-0.75,-0.51,,-1.1,-0.36,-0.26,-1.96,-1.21,0,-1.85,-1.81
CN(C)CCOc1ccc(/C(=C(/CCCl)c2ccccc2)c2ccccc2)cc1 [Toremifene Citrate],,-1.18,0.06,0.79,2.17,0.34,0.69,,1.37,1.1,1.44,0.27,0.81,-0.23,2.51,0.54
CC(=O)[C@H]1CC[C@H]2[C@@H]3CC=C4C[C@@H](O)CC[C@]4(C)[C@H]3CC[C@]12C [Pregnenolone],,,1.12,-0.89,-0.46,-0.42,0.32,-0.44,0.47,-0.1,0.71,-0.94,-0.02,0.21,-0.76,
O=C(O)c1cc(=O)c2c(OCC(O)COc3cccc4oc(C(=O)O)cc(=O)c34)cccc2o1 [Disodium Cromoglycate],12.1 ± 0.22,0.23,-1.19,0.66,-0.75,-0.38,-0.12,-0.13,-1.3,-0.29,-0.04,-0.62,,-0.81,0.68,-0.22
C#CCN[C@@H]1CCc2ccccc21 [Rasagiline],12.26 ± 0.11,0.01,-0.1,,-0.48,0.78,-0.61,-0.4,-0.5,-0.13,-0.17,-0.36,0.07,0.12,0,0.58
